Our source for the binding signal values is article PMC7819943, “Rice protein-binding microarrays: a tool to detect cis-acting elements near promoter regions in rice”.

The full ranking holds about 35,000 sequences; the median of “fluorescence intensity (a.u.)” is about 10,000, and the highest 2% start at about 52,000. Only a selection was taken, and the highest values are over-represented in it overall.

The target in this assay is T1, OsWOX13 (Oryza sativa, UniProt Q5QMM3 1-267).
T1 sequence: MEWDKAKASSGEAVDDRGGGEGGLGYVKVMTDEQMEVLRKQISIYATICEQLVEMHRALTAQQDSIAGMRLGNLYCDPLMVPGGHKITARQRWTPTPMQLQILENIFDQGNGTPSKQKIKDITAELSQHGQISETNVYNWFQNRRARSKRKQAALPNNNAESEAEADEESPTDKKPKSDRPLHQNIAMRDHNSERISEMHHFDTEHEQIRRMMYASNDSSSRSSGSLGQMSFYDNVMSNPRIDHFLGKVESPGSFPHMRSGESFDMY
In words: protein-binding microarray (RPBM); PBS, 2% BSA, 51.3 ng/ul salmon testes DNA, 50 uM zinc acetate, 200 nM TF, 25 C, 1 h; high values mean tight binding. Conditions: protein: recombinant; tags: N-terminal polyhistidine and DsRed monomer fusion (pET32a); label: CyDye5-dUTP incorporated in the synthesized complementary strand; 3' TTTTT single-stranded linker to array surface; dsDNA, one strand shown. The method in brief:
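The binding signal for each feature is its fluorescence intensity in arbitrary units. An Axon 4000B scanner was used to read a custom Agilent array that had been made double-stranded with Cy5-dUTP primer extension, blocked with 2% BSA, incubated at 25 °C for 1 h with 200 nM protein in PBS, 2% BSA, salmon testes DNA and 50 µM zinc acetate, and washed. The protein was an N-terminal polyhistidine–DsRed transcription factor fusion from E. coli BL21-CodonPlus, purified on Ni–NTA.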
On to “ACAAATTGCCAACTCATGAAAGTGATCGATGATGGGCTTACGGAGTCACCTAGTGCAG”, for which the binding signal is 15700 fluorescence intensity (a.u.).

Regarding “ACAGTGTAATTACACTATGATTGTACTGTAATTACATTTGCGGAGTCACCTAGTGCAG”, the binding signal is 44000 fluorescence intensity (a.u.).

On to “CAATACATAACAGACAAATTATCAAAATAGATTAAAGTTTCGGAGTCACCTAGTGCAG”, for which the binding signal is 4710 fluorescence intensity (a.u.).

On to “TCCATTGATTGAGGAATAGTGCCAGCTTTAGATTTGCTCCCGGAGTCACCTAGTGCAG”, for which the binding signal is 53400 fluorescence intensity (a.u.).

On to “AACAGCTGATGAGTGATGATTGACAGACATCACACGCGGACGGAGTCACCTAGTGCAG”, for which the binding signal was 57600 fluorescence intensity (a.u.).

Regarding “GGGCTGTTTAGTTTTGGATTGATTGAGCAATGTAATATAACGGAGTCACCTAGTGCAG”, the binding signal was 22200 fluorescence intensity (a.u.).

For “CCCATGTAGATTGGGCCTGCTTAGTGAAGTCTCACGTAGCCGGAGTCACCTAGTGCAG”, the binding signal was 5240 fluorescence intensity (a.u.).

Take “TAAATTGAATGGTTTTGTAAGTTGAGGGACGTCATATATCCGGAGTCACCTAGTGCAG”: the binding signal is 21500 fluorescence intensity (a.u.).

Take “GGAATTGGTAACAGCAAGCTTAACAGAGAAAGGTAGTCGACGGAGTCACCTAGTGCAG”: the binding signal was 8350 fluorescence intensity (a.u.).

With “GAATTGATGGAATTTAGGCCGCCAGCAAGCAAAGACCGAGCGGAGTCACCTAGTGCAG”, the binding signal was 13300 fluorescence intensity (a.u.).

For “ACCCCGAGCTGATTATCTCTGAACGTACGATCAAGCCGTCCGGAGTCACCTAGTGCAG”, the binding signal was 6180 fluorescence intensity (a.u.).

Regarding “GTCGAAAATTATATCGGAATTAGCAGAGTGTGGCATAGCACGGAGTCACCTAGTGCAG”, the binding signal was 4260 fluorescence intensity (a.u.).

“AATCAATTATAACCATTTTCTATTTAATTACCTCACGCACCGGAGTCACCTAGTGCAG”: the binding signal was 25700 fluorescence intensity (a.u.).

As for “CAGTTGATTGGCCGACGTTATGATATGGTAGCTGAATTAGCGGAGTCACCTAGTGCAG”, the binding signal is 44100 fluorescence intensity (a.u.).

In the case of “TGTGAAAATGGATAATTAAGGGATCCCAAAGACCCATAAGCGGAGTCACCTAGTGCAG”, the binding signal is 10800 fluorescence intensity (a.u.).

Regarding “TTGGACACTAATTATAAATATTAAATATAGACTATTAATACGGAGTCACCTAGTGCAG”, the binding signal was 4640 fluorescence intensity (a.u.).

In the case of “TTGATTTGGTTGATTGCCTCCTTCGTTCGTCCACGCTCAACGGAGTCACCTAGTGCAG”, the binding signal was 57100 fluorescence intensity (a.u.).

For the sequence “TATTGATTGGTTCAGATGGAGACATGTGCAACTTCGTGCTCGGAGTCACCTAGTGCAG”, the binding signal was 61700 fluorescence intensity (a.u.).

As for “GCTGGTTTGATTAGATCTTCATCCCACGTGGCATTGACGTCGGAGTCACCTAGTGCAG”, the binding signal is 17200 fluorescence intensity (a.u.).

As to “ATTAGCAATTAATTAATTATTAATTGGATAATTAATCACTCGGAGTCACCTAGTGCAG”, the binding signal is 64800 fluorescence intensity (a.u.).

In the case of “TTGCTAATGACGGATTAATTAGGCTTAATAAATTCGTCTCCGGAGTCACCTAGTGCAG”, the binding signal is 33900 fluorescence intensity (a.u.).

Consider “TCGATAAATTGAGGAGACCAAAATTCACGAAATCAACATACGGAGTCACCTAGTGCAG”, for which the binding signal was 7550 fluorescence intensity (a.u.).

In the case of “TTTATCAAATTATCGTTTGTGTACTCTAGCTGGTCCTGGACGGAGTCACCTAGTGCAG”, the binding signal was 3870 fluorescence intensity (a.u.).

In the case of “TTGCAAAACTGGCTTAATTGATTCCATATTTCCATTCCACCGGAGTCACCTAGTGCAG”, the binding signal is 32200 fluorescence intensity (a.u.).

On to “TGGTGATAATGTCATTCTGTTATTACAGAGGTCAACGTGTCGGAGTCACCTAGTGCAG”, for which the binding signal is 3410 fluorescence intensity (a.u.).

As for “CCTAATTGACAAATGATTTCACCACGTCCCTTTCCATTTTCGGAGTCACCTAGTGCAG”, the binding signal was 34200 fluorescence intensity (a.u.).

In the case of “ACAATTAATTTAATTAAATTGAGGTCAGCCATGCATGCAGCGGAGTCACCTAGTGCAG”, the binding signal is 64800 fluorescence intensity (a.u.).

As for “GTTACTGCATGATTTGCTAGATGTATTTTATGACAACAGACGGAGTCACCTAGTGCAG”, the binding signal is 12900 fluorescence intensity (a.u.).

As to “ACAATTGATAGATTTGTCTGTTGCTTTGCTTTGATTCCTCCGGAGTCACCTAGTGCAG”, the binding signal was 43800 fluorescence intensity (a.u.).

With “TCAATTAATATATAATTGGCATTGGGTTTGATCATCTCTGCGGAGTCACCTAGTGCAG”, the binding signal was 50700 fluorescence intensity (a.u.).

Consider “GTTTAATTAATTATATGTTAATGATTTTCTTTTCATGCCCCGGAGTCACCTAGTGCAG”, for which the binding signal was 65400 fluorescence intensity (a.u.).

Regarding “CCTGATTAATTGGGTCGTCGTTCCATTCCCAGCCGATCGACGGAGTCACCTAGTGCAG”, the binding signal is 65200 fluorescence intensity (a.u.).

As for “AAATTTTGATTTTAAAACTTAATTGTAAAGTTGACTTTAACGGAGTCACCTAGTGCAG”, the binding signal was 9040 fluorescence intensity (a.u.).

Regarding “TACTAATGATTTTATGTAGAACATCATCACATATCTTATACGGAGTCACCTAGTGCAG”, the binding signal is 15800 fluorescence intensity (a.u.).

As to “ATGTAATTTCACCATAACTATATATTATAATAAGATAAGTCGGAGTCACCTAGTGCAG”, the binding signal was 8720 fluorescence intensity (a.u.).

Turning to “TTATCCAAAACGTCAATTAATATAGAACTAGAGTGAGTACCGGAGTCACCTAGTGCAG”, the binding signal was 4500 fluorescence intensity (a.u.).

With “CGACTGGATTGAAGCATTTTCTGCCTAGCTGTCTGTCTCTCGGAGTCACCTAGTGCAG”, the binding signal is 10100 fluorescence intensity (a.u.).

Regarding “ATCCATGATTAACAGTTGATTACTGTAGCAAATCATGGATCGGAGTCACCTAGTGCAG”, the binding signal is 34400 fluorescence intensity (a.u.).

In the case of “AGAAATTGATTCGTCGAGGATATTGATCTATTAGTAAATGCGGAGTCACCTAGTGCAG”, the binding signal is 36700 fluorescence intensity (a.u.).

For the sequence “AACTTGCATACCAGTGGAATTCTTCAGGCTGGTCATGGAGCGGAGTCACCTAGTGCAG”, the binding signal is 65500 fluorescence intensity (a.u.).

“AACTAAACATAATCTTTGAAAAGTTTGATTTTGAACACGGCGGAGTCACCTAGTGCAG”: the binding signal is 6770 fluorescence intensity (a.u.).

In the case of “ACGTAATTATAGCTTATTTTGTTATGAGTTATTTTATCACCGGAGTCACCTAGTGCAG”, the binding signal was 24500 fluorescence intensity (a.u.).

On to “CTTTTAAATGTAGTATAATTATATTATAACTAATAACTAGCGGAGTCACCTAGTGCAG”, for which the binding signal is 18300 fluorescence intensity (a.u.).

For the sequence “TCATTAATTAATTAATTACAGTGGTAGATGATGATGTAGTCGGAGTCACCTAGTGCAG”, the binding signal was 64000 fluorescence intensity (a.u.).
